The list is not random: actives were taken first. Their share in the collection is about 2.6%.
TROY NFkB inh: inhibitors of TROY-driven NF-kB signaling, primary screen, Q293 LMP1-TROYcd cells, NF-kB luciferase, uHTS; Q293 LMP1-TROYcd NF-kB luciferase reporter, 4 h; inhibition, % at 10 µM; 360,000 compounds, 0.98% hits;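 active means compounds whose plate-normalised and pattern-corrected inhibition of the luciferase reporter signal at the single screening dose is 50% or more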
TWEAK Fn14 block: inhibitors of TWEAK-Fn14 signaling, primary screen, luciferase reporter cells, uHTS; TWEAK-stimulated Fn14 reporter cells, luciferase luminescence, 8 h; inhibition, % at 10 µM; 360,000 compounds, 2% hits; in the data active means inhibition above about 50%
LGR2 antag: inhibitors of bursicon-induced LGR2 CRE-luciferase signal, primary screen, cell-based, HEK293, CRE-luciferase reporter, bursicon stimulation | bursicon-stimulated, 4 h | inhibition, % at 9.99 µM | 380,000 compounds, 0.35% hits | AID 720647, 2013;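 active means drop in luminescence signal, shown as inhibition above about 50% in the replicate tests, limit read from the data, passing the limit was not always enough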;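 further: agonist challenge used bursicon conditioned medium at about half maximal strength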
LMP1 NFkB inh: EBV LMP1-driven NF-kappaB luciferase reporter inhibitors, primary screen, cell-based, luminescence, single point. 350,000 compounds, 0.69% hits. LMP1-induced NF-kappaB luciferase reporter cells. inhibition, % at 12.5 µM; in the data active means inhibition above about 41%;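 further: 0% = neutral control wells and 100% = reference inhibitor control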
EWS-Fli block: EWS/Fli-driven NR0B1 reporter inhibitors, primary screen, A673 cells, NR0B1 luciferase, luminescence, MLPCN library; viability-normalised; inhibition, % at 12.6 µM; AID 651661, 2012; 350,000 compounds, 0.67% hits;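 active means mean inhibition of at least 50% after viability correction, with every replicate also passing that limit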;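 further: firefly luciferase signal divided by Alamar Blue viability fluorescence both relative to DMSO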
* hit, by the source's call.

`Cc1ccc2nc3sc(C(=O)Nc4c(C)[nH]c(=O)[nH]c4=O)c(N)c3cc2c1` gave TROY NFkB inh 8.0, TWEAK Fn14 block 53.4*, LGR2 antag -7.0 and LMP1 NFkB inh -1.3.
`O=C(N/N=C/c1c(F)c(F)c(F)c(F)c1F)c1cc(-c2ccccc2)nc2ccccc12` gave TROY NFkB inh 14.7, TWEAK Fn14 block -9.0, LGR2 antag 10.1 and EWS-Fli block -3.3.
`C[C@H]1CCCCO[C@H](CN(C)C(=O)c2ccccc2)[C@@H](C)CN([C@@H](C)CO)C(=O)c2cc(NS(=O)(=O)c3ccccc3)ccc2O1` gave LGR2 antag 5.6 and EWS-Fli block -2.9.
Cc1[nH]nc2ncc(C(=O)c3ccccc3O)cc12 was read as TROY NFkB inh 48.9, TWEAK Fn14 block 58.6* and LMP1 NFkB inh 38.1.
Screening CCOC(=O)c1cnc(Nc2nc3ccccc3o2)nc1CSc1nnc(C)s1 returned TROY NFkB inh 13.1, TWEAK Fn14 block 4.8 and LMP1 NFkB inh -10.2.
`C[C@@H]1CN([C@H](C)CO)S(=O)(=O)c2ccc(-c3ccncc3)cc2O[C@H]1CN(C)Cc1ccncc1` gave LGR2 antag -19.1 and EWS-Fli block 17.3.
Screening O=C(NC1CC1)c1cccc2c1C(=O)c1ccc(N3CCC(Cc4ccccc4)CC3)cc1S2(=O)=O returned TROY NFkB inh 29.6, TWEAK Fn14 block 63.5*, LGR2 antag 30.9, LMP1 NFkB inh 6.5 and EWS-Fli block 19.9.
For COc1ccc(NC(=O)Nc2ccc3c(c2)C(=O)N([C@@H](C)CO)C[C@H](C)[C@@H](CN(C)S(=O)(=O)c2ccc(OC)cc2)OCCCC[C@H](C)O3)cc1 the results were LGR2 antag 12.4 and EWS-Fli block -0.3.
CC(C)c1ccc(OCC(=O)NN2C(=O)c3ccccc3C2=O)c(Br)c1 was read as TROY NFkB inh -17.0, TWEAK Fn14 block 68.7*, LGR2 antag 0.1, LMP1 NFkB inh 5.9 and EWS-Fli block 5.9.
`O=C(C[C@H]1CC[C@@H](NC(=O)c2ccncc2)[C@@H](CO)O1)Nc1ccc(-c2ccccc2)cc1` gave LGR2 antag 2.2 and EWS-Fli block -3.2.
O=c1cc(-c2ccccc2)oc2ccc(Br)cc12 was read as TROY NFkB inh -38.6, TWEAK Fn14 block -18.9, LGR2 antag 6.3, LMP1 NFkB inh -8.6 and EWS-Fli block -6.1.
C[C@H]1CN([C@@H](C)CO)C(=O)Cc2cc(NS(=O)(=O)c3cn(C)cn3)ccc2O[C@H]1CN(C)Cc1ccc(Cl)c(Cl)c1 was read as LGR2 antag 8.7 and EWS-Fli block -0.4.
COc1ccccc1[C@]1(C)ON(c2ccccc2C(F)(F)F)C1=O was read as TROY NFkB inh -3.4, TWEAK Fn14 block 16.2, LGR2 antag 36.8, LMP1 NFkB inh 73.3* and EWS-Fli block 1.2.
For COc1cc(/C=C/C(=O)OCC(=O)Nc2ccccc2Sc2ccc(Cl)cc2)ccc1O the results were TROY NFkB inh 51.8*, TWEAK Fn14 block 36.3, LGR2 antag 5.3 and LMP1 NFkB inh -2.0.
CN(C)CC(=O)Nc1ccc2c(c1)[C@@H]1C[C@@H](CC(=O)NCCN3CCCCC3)O[C@H](CO)[C@@H]1O2 was read as LGR2 antag 2.4 and EWS-Fli block -12.1.
CN1[C@H](CO)[C@@H]2c3ccccc3N(C(=O)C3CCOCC3)C[C@@H]21 was read as LGR2 antag 2.2 and EWS-Fli block 3.7.
Cc1cc(C(=O)Nc2cccc(C(=O)O)c2)c(C)o1 was read as TROY NFkB inh -37.2, TWEAK Fn14 block -8.1 and LMP1 NFkB inh -6.0.
CCCC(=O)Nc1ccc2c(c1)C(=O)N(C)C[C@@H](OC)[C@H](C)CN(S(=O)(=O)c1cn(C)cn1)[C@@H](C)CO2 was read as LGR2 antag -4.0 and EWS-Fli block -4.1.
For Cc1ccc(NC(=O)c2ccncc2)cc1S(=O)(=O)N(C)C the results were TROY NFkB inh -3.1, TWEAK Fn14 block 6.0, LGR2 antag 4.3, LMP1 NFkB inh 2.3 and EWS-Fli block 7.5.
`O=C(Nc1ccc(NC(=O)C2CC2)nc1)c1cnccn1` gave TROY NFkB inh -26.8, TWEAK Fn14 block -1.1, LGR2 antag 3.1, LMP1 NFkB inh -0.1 and EWS-Fli block -26.3.
`O=S(=O)(NC(=NC1CCCCC1)c1ccccc1F)c1ccccc1` gave TROY NFkB inh -7.0, TWEAK Fn14 block 63.3*, LGR2 antag 0.3, LMP1 NFkB inh 2.4 and EWS-Fli block -2.1.
`C#CC(=O)N(c1ccc(OC)cc1OC)C(C(=O)NC1CCCC1)c1cccs1` (stereo not drawn) gave TROY NFkB inh 5.0, TWEAK Fn14 block 37.2, LGR2 antag 96.7*, LMP1 NFkB inh 21.2 and EWS-Fli block 61.3*.
Cc1sc(-c2ccccn2)nc1OC(=O)c1ccc(Cl)cc1 was read as TROY NFkB inh 58.4*, TWEAK Fn14 block 28.4 and LMP1 NFkB inh 12.1.
COc1cc(OC)c(-c2nc3ccccc3s2)cc1OC was read as TROY NFkB inh 17.0, TWEAK Fn14 block 9.6, LGR2 antag -29.6, LMP1 NFkB inh 7.9 and EWS-Fli block -21.2.
`CCNC(=O)C[C@@H]1CC[C@H]2[C@@H](COc3ccc(NC(=O)Nc4ccc(C)cc4)cc3C(=O)N2C)O1` gave LGR2 antag 11.1 and EWS-Fli block -10.0.
Screening CC(O)(c1ccc(F)c(F)c1)c1nc(-c2cnc3ccccc3c2)cs1 (stereo not drawn) returned TROY NFkB inh 29.7, TWEAK Fn14 block 55.2*, LGR2 antag 14.2 and EWS-Fli block 7.5.
Cc1ccc(C(=O)NNC(=O)CCCN2C(=O)/C(=C/c3ccccc3Cl)SC2=S)cc1 was read as TROY NFkB inh 34.3, TWEAK Fn14 block 48.4, LGR2 antag 9.2, LMP1 NFkB inh 35.5 and EWS-Fli block 30.8.
For COc1cc(-c2cc(=O)c3ccc(O)cc3o2)cc(OC)c1OC the results were TROY NFkB inh -6.0, TWEAK Fn14 block -14.8, LGR2 antag 9.2 and EWS-Fli block 5.7.
COc1ccccc1C(=O)Nc1nc(-c2ccc(S(=O)(=O)N3CCOCC3)cc2)cs1 was read as TROY NFkB inh 64.7*, TWEAK Fn14 block 106.8* and LMP1 NFkB inh 29.1.
Screening CCC(C)(C)NC(=O)/C=C/c1cnc2ccccc2n1 returned TROY NFkB inh -58.4, TWEAK Fn14 block 23.3, LGR2 antag -43.6, LMP1 NFkB inh 5.6 and EWS-Fli block -32.8.
COc1cc(S(=O)(=O)NCc2cccnc2)c(OC)cc1Br was read as TROY NFkB inh 50.3*, TWEAK Fn14 block 8.8 and LMP1 NFkB inh -4.2.
Screening CC(C)(C)c1ccc(O)c(N=Cc2cc(Br)ccc2O)c1 returned TROY NFkB inh 85.2*, TWEAK Fn14 block 87.6*, LGR2 antag 18.5, LMP1 NFkB inh 12.0 and EWS-Fli block -8.4.
